Among the data in PubChem BioAssay (NCI) are growth values, retold here.

The panel holds about 83,000 compounds, 20% with a hit somewhere; the sample as a whole holds those more often.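 Values shown are percent growth following 48 h exposure of cells in 96-well plates to a single concentration of compound; below 10 was considered active.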 A number with no mark means an inactive call. Activity calls are given as the source filed them.

For the assay, the system named is NCI-H522 lung. The assay can be described thus: NCI-60 one-dose screen, 48 h (100 = growth as untreated, 0 = no growth, -100 = all killed). Conditions: 10 µM unless noted. The procedure:
Growth inhibition of the NCI-H522 human Non-Small Cell Lung tumor cell line is measured as a screen for anti-cancer activity. Cells are grown in 96 well plates and exposed to the test compound for 48 hours. Compounds are tested at a single concentration, which is 10^-5 M for most compounds. The reported endpoint is percent growth (GI% or GIPRCNT), where numbers from 0 - 100% represent growth inhibition, and numbers from -100% - 0 represent cell death. For example, a value of 40 represents 60% growth inhibition. A value of 0 means no net growth occurred over the course of the experiment. A value of -40 indicates 40% of cells at the beginning of the experiment died by the end of the experiment. A value of -100 means all cells are dead at the end of the experiment.
NCI-60 Human Tumor Cell Lines Screen was performed using the standard one-dose NCI protocol, which is described in more detail at https://dtp.cancer.gov/discovery_development/nci-60/default.htm.
Compounds with GIPRCNT values below 10 were considered active. Activity score was based on GIPRCNT using the following formula: […]
Score is 0 for GIPRCNT values of 100 or above, 50 for GIPRCNT values of 0, and 100 for GIPRCNT values of -100.
For the compound `COC(=O)c1oc2c(C(=O)/C=C/c3ccc(OC)cc3)c(OCCCN3CCCCC3)ccc2c1C`, the growth was 1.11% (active). As for `Cn1nc(C(F)(F)F)c(-c2cc(C(F)(F)F)cc(C(F)(F)F)c2)c1-c1ccc(OCc2ccc(Cl)cc2)cc1O`, the growth is -9.19% (active). As to `Cc1cc(C)n(-c2nc(-c3cccs3)c(C#N)c(=O)[nH]2)n1`, the growth was 83.8%. To `O=c1[nH]c2ccccc2cc1-c1nc2ccc(Cl)cc2[nH]1` belongs 38.2%; to `CCN1CCC[C@H]1c1cc(O)c2c(c1OC)C[C@H]1C[C@H]3[C@H](N)C(=O)C(C(N)=O)=C(O)[C@@]3(O)C(=O)C1=C2O`, -21.4% (active); to `Cc1cc(C)c2nc(Nc3nc(C)c(C)c(=O)[nH]3)nc(C)c2c1`, 7.15% (active). To `Cc1nnc(/N=C2\NC(=O)/C(=C/c3ccc(N(C)C)cc3)S2)s1` belongs 2.45% (active). As to `CCCCc1nc(Cl)c(C2CC(c3ccc(Cl)cc3)=NN2c2cc(Cl)cc(Cl)c2)[nH]1` (stereo not given), the growth is 32%. Under `COc1ccc([C@H]2[C@@H](F)C(=O)N2c2cc(OC)c(OC)c(OC)c2)cc1F` stands -8.46% (active). To `O=C(Nc1nc(-c2ccccc2Cl)cs1)c1cc(-c2ccc(Br)cc2)nc2ccccc12` belongs 4.64% (active). Under `O=C(O)C(C(=O)O)c1cccc2ccccc12` stands 88.9%. As for `O=C(Nc1cc(Nc2ncccc2-c2ncnc3nc[nH]c23)ccc1F)c1cc(C(F)(F)F)cc(C(F)(F)F)c1`, the growth was 11.7%.

Take `COc1ccc2c(c1)Oc1nc(N)c(C#N)c(N)c1C2Sc1ccc(O)cc1` (stereo not given): the growth was -37.8% (active). Under `CCCn1c2cc(OCc3cn(-c4ccc(Cl)cc4)nn3)ccc2c2ccnc(C)c21` stands 66.4%. To `CCCCCCCc1n(Cc2ccc3ccccc3c2)c2ccccc2[n+]1Cc1ccc2ccccc2c1` belongs -81.1% (active); to `O=C(CCc1nnc2sc(OCc3ccccc3)nn12)c1nc2ccc([N+](=O)[O-])cc2[nH]1`, 79.2%; to `N#Cc1ccc(C2C3=C(CCCC3=O)OC3=C2C(=O)c2ccccc2C3=O)cc1` (stereo not given), 0.737% (active). To `CS(=O)(=O)O[C@@H]1C(=O)N(c2cc3c4ccccc4ccc3c3ccccc23)[C@H]1c1ccc(F)cn1` belongs -19.9% (active). `O=C1Nc2ccc(Cl)cc2/C1=N/c1nc(-c2ccc(Cl)cc2)cs1`: the growth was -12.8% (active). With `COc1ccc2nc(-c3ccc(OC)c(OC)c3)cc(-c3nnc(SCC(=O)Nc4ccc(C(C)=O)cc4)o3)c2c1`, the growth is 88.3%. For the compound `Cc1nccc2c3ccc(OCc4cn(-c5ccccc5)nn4)cc3n(CCCc3ccccc3)c12`, the growth was 57.5%. As for `CCOC(=O)c1c(C)nc2c(c1N)/C(=C/c1cccs1)C(=O)N2c1ccc(OC)cc1`, the growth was 29.8%. Under `Cc1cc(Nc2nc(SCc3ccc(C(=O)Nc4ccc(F)cc4N)cc3)nn3cccc23)n[nH]1` stands -14.8% (active); under `O=C(Nc1ccccc1)NS(=O)(=O)c1c[nH]c(=S)[nH]c1=O`, 60.7%; under `Nc1c(C(=O)Nc2cccc3ccccc23)sc2nc3c(cc12)CCCCC3`, 0.413% (active). To `O=C(Nc1ccc(S(=O)(=O)NC2CCCCCC2)cc1)C(c1ccccc1)S(=O)(=O)c1ccc(F)cc1` (stereo not given) belongs -16% (active). To `COc1cc(C2=NN(c3ccccc3)C(c3cccc(Nc4ccnc5cc(C(F)(F)F)ccc45)c3)C2)cc(OC)c1OC` (stereo not given) belongs 76.4%; to `CCCCn1c2cc(OCc3cn(-c4ccc(Cl)cc4)nn3)ccc2c2ccnc(C)c21`, 24.2%. With `C=C1C(=O)O[C@H]2[C@H]1CC/C(COC(=O)CCCCCCCCC(=O)OC/C1=C/CC[C@@]3(C)O[C@H]3[C@H]3OC(=O)C(=C)[C@@H]3CC1)=C\CC[C@@]1(C)O[C@@H]21`, the growth is -51.3% (active). For `COc1ccc(-c2[nH]c3ccccc3c2C=C(C#N)C#N)cc1`, the growth is -48.5% (active).

With `Nc1n[nH]c2cccc(C#Cc3cccc(NC(=O)c4cc(N5CCOCC5)cc(C(F)(F)F)c4)c3)c12`, the growth is 53.2%.

Take `COc1cc(C2=NNC(c3ccc(N(C)C)cc3)C2)cc(OC)c1OC` (stereo not given): the growth was -6.25% (active).

Take `CC(C)NS(=O)(=O)c1cccc(-c2ccc3c4c(n(CCCN(C)C)c(=O)c3c2)-c2ccccc2C4=O)c1`: the growth is 86.7%. Regarding `Cc1ccc(C2CC(c3ccc(Nc4nc(NCCO)nc(NCCO)n4)cc3)=NN2c2ccc(Cl)cc2)cc1` (stereo not given), the growth was 67%.

Consider `CCOC(=O)C(=Cc1c(-c2ccccc2)[nH]c2ccccc12)C(=O)OCC`, for which the growth is -33.7% (active). Consider `COc1cc(C2=NN(C=O)C(c3cccc(Nc4ccnc5cc(C(F)(F)F)ccc45)c3)C2)cc(OC)c1OC` (stereo not given), for which the growth is 53.1%. As to `C=C(C)[C@@H]1CC[C@]2(C(=O)O)CC[C@]3(C)[C@H](CC[C@@H]4[C@@]5(C)C[C@@H](CC#Cc6ccc(Cl)cc6)C(=O)C(C)(C)[C@@H]5CC[C@]43C)[C@@H]12`, the growth was 12.6%. In the case of `CC(=O)ON1CCCC(P(=O)(OCOC(=O)C(C)(C)C)OCOC(=O)C(C)(C)C)C1=O` (stereo not given), the growth was -11% (active).

In the case of `C=C1C(=O)O[C@H]2[C@H]1CC/C(COC(=O)c1cc3ccccc3o1)=C\CC[C@@]1(C)O[C@@H]21`, the growth was -58.2% (active).

On to `C=C1C(=O)O[C@H]2[C@H]1CC/C(COC(=O)N1CCC[C@H]1C(=O)Nc1ccc(OC)c(C(N)=O)c1O)=C\CC[C@@]1(C)O[C@@H]21`, for which the growth is -28.1% (active).
